The results in this text go back to PubChem BioAssay (NCATS).

Test in all cases: qHTS profiling for inhibitors of Plasmodium falciparum proliferation (AID 504749); also: nearly all actives have a fitted effect of over 60% in size
Conditions in all cases: P. falciparum in erythrocytes, SYBR Green DNA, 72 h; series mostly up to 28.7 µM
For orientation: Quantitative high-throughput screening tests each substance at several concentrations.

One assay deals with CP265. An outline of the steps: (§1)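 Each compound contacts P. falciparum-infected red blood cells for 72 h at 37 C; lysis buffer (Tris, EDTA, saponin, Triton X, SYBR Green I) is added and fluorescence measured next morning; values normalized to controls.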
A further assay has as its system CP268. An outline of the steps:
as §1

The next assay concerns CP269. The method in brief: as §1
Another assay has as its system CP286. The method in brief:
as §1

The subject of another assay is CP291. The method in brief: as §1
A further assay deals with CP297. The method in brief:
as §1

The subject of another assay is CP305. The method in brief:
as §1

The next assay deals with CP315. An outline of the steps: as §1
A further assay relates to CP325. An outline of the steps: as §1
The next assay concerns CP329. An outline of the steps: as §1
The test system of the next assay is CP335. An outline of the steps: as §1
A further assay has as its system DFO2036. An outline of the steps: as §1
The subject of a further assay is DIV14. An outline of the steps:
as §1

For another assay, the system named is DIV17. The method in brief: as §1
The test system of the next assay is DIV30. The method in brief:
as §1

Another assay has as its system Dd2. The method in brief: as §1
A further assay has as its system ECU. The method in brief:
as §1

Another assay concerns FAB9. An outline of the steps:
as §1

The test system of the next assay is GB4. An outline of the steps: as §1
The subject of another assay is CP266. An outline of the steps:
as §1

The structures appear in SMILES notation. Results filed as inconclusive are left out. The source made the active and inactive calls. Calls follow the shape of the dose curve; as a rule, active = well fitted inhibition curve with a large enough effect; inconclusive = small, poorly fitted or top-dose-only effect; inactive = flat fitted curve, though single readings scatter.
Potency is read from the fitted curve at half-maximal effect.

Regarding `CC(=O)Nc1ccc(OC(=O)c2ccccc2OC(C)=O)cc1`, the Potency entry in the assay with CP265, in the assay on CP268, in the assay on CP269, in the assay on CP286, with CP291 and with CP297 was “inactive” throughout. For the same compound, the Potency entry in the assay with CP305, in the assay on CP315, with CP325, in the assay with CP329, with CP335 and in the assay on DFO2036 was “inactive” each time. Moreover, the Potency result in the assay with DIV14, in the assay on DIV17, with DIV30, with Dd2, in the assay on ECU and with FAB9 was “inactive” each time. Besides, the Potency result with GB4 is “inactive”.

For `COc1ccc(CN(CCN(C)C)c2ncccn2)cc1`, the Potency entry in the assay with CP265, in the assay on CP268, in the assay on CP269, in the assay with CP286, in the assay with CP291 and with CP297 was “inactive” throughout. The Potency result in the assay on CP305, in the assay with CP315, in the assay with CP325, with CP329, in the assay on CP335 and in the assay with DFO2036 was “inactive” throughout. Besides, the Potency result in the assay on DIV14, with DIV17, in the assay with DIV30, in the assay on Dd2, with ECU and in the assay on FAB9 was “inactive” in each case. Also, in the assay with GB4, the Potency is 9.53 µM (active).

Consider `O=C(O)CCNC(=O)c1ccccc1`, for which the Potency entry in the assay with CP265, with CP268, in the assay on CP269, in the assay with CP286, with CP291 and in the assay with CP297 was “inactive” in each case. The Potency entry with CP305, with CP315, in the assay on CP325, in the assay on CP329, with CP335 and in the assay on DFO2036 was “inactive” in each case. Besides, the Potency result in the assay with DIV14, in the assay with DIV17, in the assay on DIV30, with Dd2, in the assay with ECU and in the assay with FAB9 was “inactive” in each case. In addition, the Potency entry in the assay on GB4 is “inactive”.

Turning to `O=C1C(O)=C(O)C(=O)C(O)=C1O`, the Potency result in the assay with CP265, in the assay with CP266, in the assay on CP268, in the assay on CP269, in the assay with CP291 and in the assay with CP305 was “inactive” throughout. The Potency entry in the assay with CP315, with CP325, in the assay with CP329, in the assay with CP335, in the assay with DFO2036 and in the assay with DIV14 was “inactive” throughout. The Potency entry in the assay on DIV17, in the assay with DIV30, in the assay with ECU, with FAB9 and in the assay on GB4 was “inactive” throughout. The Potency in the assay on Dd2 is 10 µM (active).

As to `CN(C)C(=O)Nc1ccc(Cl)c(Cl)c1`, the Potency entry in the assay on CP265, in the assay with CP268, in the assay with CP286, with CP291, in the assay with CP325 and in the assay with DFO2036 was “inactive” each time. In addition, the Potency result with ECU and in the assay on FAB9 was “inactive” throughout. Further, the figures for the Potency in the assay on DIV14 and in the assay with DIV17 were 3.01 µM (active) and 4.78 µM (active), respectively.

Consider `NCCNc1cccc2ccccc12`, for which the Potency result with CP265, with CP266, in the assay with CP268, in the assay on CP269, with CP286 and in the assay with CP291 was “inactive” each time. Besides, the Potency entry in the assay on CP305, with CP315, in the assay on CP325, in the assay with CP329, with DIV30 and in the assay with ECU was “inactive” throughout. Further, the Potency result with FAB9 is “inactive”. Also, the Potency in the assay with DIV17 is 15.1 µM (active).

For `OCCOCCN1CCN(C2=Nc3ccccc3Sc3ccccc32)CC1`, the Potency entry in the assay on CP265, in the assay on CP268, in the assay with CP269, in the assay on CP286, in the assay with CP291 and in the assay with CP297 was “inactive” each time. Besides, the Potency entry in the assay on CP305, with CP315, with CP325, with CP329, with CP335 and with DFO2036 was “inactive” throughout. In addition, the Potency entry in the assay on DIV17, in the assay on DIV30, with ECU, in the assay on FAB9 and in the assay with GB4 was “inactive” each time.

Take `CCCN(CCc1cccs1)[C@H]1CCc2c(O)cccc2C1`: the Potency with CP265 is 11.2 µM (active); in the assay on CP268 it was 10.7 µM (active); with CP269, 15.1 µM (active); in the assay on CP286, 10 µM (active); in the assay with CP291, 10.7 µM (active); with CP297, 6.75 µM (active). Moreover, the Potency with CP305 was 13.5 µM (active); with CP325 it was 12 µM (active); in the assay with CP335 it was 8.49 µM (active); with DFO2036, 10 µM (active); in the assay on DIV14 it was 4.26 µM (active); in the assay with DIV17, 3.01 µM (active). Further, the Potency was 5.36 µM (active) in the assay on DIV30, 2.51 µM (active) in the assay with Dd2, 2.82 µM (active) in the assay on ECU and 1.69 µM (active) in the assay on GB4.

Regarding `Cc1cc(-c2ccccc2)nnc1NCCN1CCOCC1`, the Potency result in the assay on CP265, with CP268, in the assay with CP269, with CP286, with CP297 and with CP305 was “inactive” in each case. The Potency result with CP315, in the assay on CP329, in the assay on CP335, in the assay on DFO2036, in the assay with FAB9 and in the assay with GB4 was “inactive” in each case. Also, the Potency in the assay on DIV17 is 8.49 µM (active).

With `CN1CCC(OC(c2ccccc2)c2ccccc2)CC1`, the Potency in the assay with CP265 was 3.55 µM (active); in the assay with Dd2, 3.98 µM (active). In addition, the Potency result in the assay on CP266, in the assay with CP297, in the assay with CP315, with ECU and in the assay with FAB9 was “inactive” throughout.

On to `O=C(Nc1ncc([N+](=O)[O-])s1)c1cccs1`, for which the Potency result in the assay with CP265, in the assay on CP268, in the assay with CP269, in the assay with CP286, with CP291 and in the assay with CP297 was “inactive” throughout. Also, the Potency entry in the assay with CP305, in the assay on CP315, in the assay with CP325, in the assay on CP329, in the assay with CP335 and in the assay on DFO2036 was “inactive” in each case. For the same compound, the Potency entry with DIV14, in the assay with DIV17, in the assay with DIV30, with Dd2, in the assay with ECU and in the assay on FAB9 was “inactive” throughout. For the same compound, the Potency entry in the assay with GB4 is “inactive”.

Consider `CC(C)(C)CC(C)(C)c1ccc(O)c(-n2nc3ccccc3n2)c1`, for which the Potency result in the assay with CP266, in the assay on CP268, in the assay with CP269, in the assay on CP291, in the assay on CP297 and in the assay on CP305 was “inactive” throughout. The Potency entry in the assay with CP315, in the assay on CP325, in the assay on CP329 and in the assay on DIV30 was “inactive” throughout. Moreover, the Potency in the assay with DIV14 is 13.5 µM (active); in the assay on DIV17, 13.5 µM (active); in the assay with Dd2, 12.6 µM (active); with GB4 it was 16.9 µM (active).

In the case of `CCNC(=O)/C=C/c1cccc(Br)c1`, the Potency entry in the assay with CP266, with CP268, with CP269, in the assay with CP286, in the assay with CP291 and in the assay with CP297 was “inactive” in each case. Further, the Potency entry with CP305, in the assay on CP315, with CP325, in the assay on CP329, in the assay on CP335 and in the assay on DFO2036 was “inactive” in each case. The Potency result with DIV17, in the assay on DIV30, in the assay with Dd2, in the assay on ECU, in the assay with FAB9 and with GB4 was “inactive” in each case.

`N/C(=N\N=C\c1ccc(Cl)cc1)N/N=C/c1ccc(Cl)cc1`: the Potency entry with CP266, in the assay with CP268, with CP269, in the assay on CP291, in the assay with CP297 and with CP305 was “inactive” each time. Also, the Potency result in the assay with CP315, in the assay on CP325, with CP329, with DIV14, with DIV17 and with DIV30 was “inactive” throughout. The results for the Potency with CP286 and with DFO2036 were 3.55 µM (active) and 3.16 µM (active), respectively.

As to `CN(CCCN1c2ccccc2CCc2ccccc21)CC(=O)c1ccc(Cl)cc1`, the Potency was 11.2 µM (active) with CP265; 7.08 µM (active) in the assay on CP286; 13.5 µM (active) in the assay on CP335; 4.26 µM (active) in the assay on DIV14; 4.78 µM (active) in the assay on DIV17; 7.08 µM (active) in the assay on Dd2. Also, the Potency with ECU is 10 µM (active). Moreover, the Potency result with CP305, with CP315 and in the assay on FAB9 was “inactive” each time.

On to `Cc1ccc2c(Br)cc(Br)c(O)c2n1`, for which the Potency with CP315 was 12 µM (active); with CP329, 15.1 µM (active); in the assay on DFO2036, 10 µM (active); with DIV30, 16.9 µM (active); in the assay on Dd2 it was 11.2 µM (active).

`COc1ccc(C(=O)c2ccccc2)c(O)c1`: the Potency result with CP266, in the assay with CP268, with CP269, in the assay on CP286, in the assay on CP291 and with CP297 was “inactive” throughout. In addition, the Potency entry with CP315, with CP325, in the assay on CP329, with DFO2036 and in the assay with FAB9 was “inactive” each time.

Turning to `C[N+]1(C)CCC(=C(c2ccccc2)c2ccccc2)CC1`, the Potency entry in the assay with CP265, in the assay with CP297, in the assay on CP315, in the assay with CP329, with DFO2036 and in the assay with DIV30 was “inactive” throughout. Besides, the Potency entry with Dd2 and in the assay with ECU was “inactive” each time.

`NC(N)=NN=C(/C=C/c1ccc([N+](=O)[O-])o1)/C=C/c1ccc([N+](=O)[O-])o1`: the Potency is 2.24 µM (active) in the assay on CP286; 4.78 µM (active) in the assay with CP335; 11.2 µM (active) in the assay with DFO2036; 7.57 µM (active) with DIV14; 7.57 µM (active) with DIV17; 2.82 µM (active) in the assay on Dd2. Also, the Potency with ECU was 12.6 µM (active).

For the compound `CCN(CC)CCOC(=O)C1(c2ccccc2)CCCC1`, the Potency entry in the assay with CP265, with CP329, in the assay on DFO2036, in the assay on DIV30, in the assay with ECU and with FAB9 was “inactive” throughout. For the same compound, the Potency with Dd2 was 8.91 µM (active).

As for `CC(C)(Cc1c[nH]c2ccccc12)NCC(O)COc1ccccc1C#N` (configuration not stated), the Potency result with CP315, in the assay with CP325 and in the assay with FAB9 was “inactive” each time. For the same compound, the Potency was 8.49 µM (active) in the assay with DIV14, 9.53 µM (active) in the assay with DIV17, 12.6 µM (active) with Dd2 and 9.53 µM (active) with GB4.
